Measles CPE: protection of cells from measles virus | Measles virus-infected cells, CPE protection, absorbance | hit rate 1.5% among 140,000 | protection (pct of control), % at 4 µM; in the data active means protection mostly above about 24%, no sharp cut-off; inactive means mostly below about 26%
ROMK primary: modulators of human ROMK potassium channel | B-score at 10 µM | hit rate 2% among 130,000 | Tet-inducible ROMK, thallium flux fluorescence; actives lie on both sides | AID 1918;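 active means signal ratio slope over the read window, or its plate-corrected B-score, at least 3 SD from the plate mean, either direction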;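 further: B-score of the F/F0 ratio slope over 7 to 12 s after thallium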
Target sequence (P48048 whole entry, looked up): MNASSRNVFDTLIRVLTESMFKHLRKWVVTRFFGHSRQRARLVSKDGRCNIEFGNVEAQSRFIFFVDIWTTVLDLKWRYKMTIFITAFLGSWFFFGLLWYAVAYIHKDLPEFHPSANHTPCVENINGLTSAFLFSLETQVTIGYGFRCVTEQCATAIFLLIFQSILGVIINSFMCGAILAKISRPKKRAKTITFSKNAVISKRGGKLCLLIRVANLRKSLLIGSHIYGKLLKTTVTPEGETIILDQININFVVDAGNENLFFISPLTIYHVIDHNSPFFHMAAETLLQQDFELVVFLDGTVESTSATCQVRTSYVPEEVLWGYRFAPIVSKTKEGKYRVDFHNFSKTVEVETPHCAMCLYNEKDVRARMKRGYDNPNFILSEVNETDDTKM
Insulin prom inh: TRM-6 insulin promoter activity inhibition; TRM-6 cells (human fetal islet line), insulin promoter-eGFP reporter, imaging; reporter expression induced with tamoxifen; inhibition, % at 2 µM; hit rate 0.9% among 130,000;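 active means inhibition above the mean plus 3 SD, with well images judged a real hit on visual review, cut at about 60% in these data, passing the limit was not always enough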
sdo1 growth: sdo1-depleted yeast growth rescue; S. cerevisiae sdo1-depleted JHY4D growth rescue, OD600 30 h; active compounds read high; pdr5 snq2 efflux-pump mutant strain; z-score at 10 µM; hit rate 0.21% among 140,000;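 active means z-score above 3 at both the 24 hr and the 30 hr optical density reads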;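 further: z-score against mean and SD of all compound wells on the same plate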
* marks the source's active call; other numbers are inactive results; . = no result shown; + = active, no number. Rows were chosen to be rich in hits. Some 3% of all compounds tested hit in one or more screens of this group.

SMILES	Measles CPE	ROMK primary	Insulin prom inh	sdo1 growth
Cc1ccc(-c2nc(C3CCCN(S(=O)(=O)c4ccc(C(F)(F)F)cc4)C3)no2)cc1 (configuration not stated)	30.6*	.	33.3	-0.43
COc1ccc(C(C)=O)cc1CSc1nc2cc(Cl)ccc2o1	3.8	0.0228	74.1*	-0.31
COc1ccc(CCNC(=O)CN2CCCc3ccccc32)cc1OC	44.8*	0.0687	-14.3	0.57
O=C1CN(C(=O)COC(=O)c2cccc(OCc3ccccc3)c2)c2ccccc2N1	17.6	.	.	-0.63
Cc1cccc(C(=O)Nc2cccc(-c3ccc4nncn4n3)c2)c1	.	-0.761	33.3	.
O=C(COC(=O)c1n[nH]c2ccccc12)Nc1ccc(S(=O)(=O)N2CCCC2)cc1	70.6*	-0.0251	-6.1	0
COc1ccc2c(c1)-c1c(ssc1=S)C(C)(C)N2C(=O)CSC1=NCCS1	2.2	.	60.0	0.99
CCOc1cc(/C=N/NC(=O)c2cccnc2)ccc1OCC(=O)N(C)C	.	-0.124	42.9	.
O=C(Nc1ccccc1SCC1CSc2nc3ccccc3c(=O)n21)c1ccccc1 (configuration not stated)	4.1	.	-123.3	0.87
CC1CCCC(n2c(=S)[nH]c3ccccc3c2=O)C1C (configuration not stated)	32.3*	.	7.0	-2.3
CC(C)NS(=O)(=O)c1ccc(NC(=O)C2CC3C=CC2C3)cc1 (configuration not stated)	6.2	.	14.3	-0.39
COc1ccc(C2(C(=O)NCc3ccco3)CCCC2)cc1OC	52.6*	.	2.7	0.2
Cc1nn(Cc2ccccc2)c(C)c1NC(=O)CSc1nc(-c2ccccc2)nc2c1cnn2-c1ccccc1	5.9	.	-74.3	-1.12
Cc1ccc2c(Cl)c(C)c(N3CCCCC3)nc2n1	8.5	.	83.3*	-1.88
CCC1(C(=O)O)NC(c2cc(OC)ccc2O)C2C(=O)N(Cc3ccccc3)C(=O)C21 (configuration not stated)	10.9	.	.	1.62
COc1ccccc1Nc1nc(NCC2CCCO2)c2ccccc2n1 (configuration not stated)	.	.	-38.5	.
CC(=O)Oc1ccc2oc(C)c(C(=O)N3CCOCC3)c2c1	39.3*	.	.	0.69
O=C(COC(=O)C1c2ccccc2Oc2ccccc21)NC1CCS(=O)(=O)C1 (configuration not stated)	+	.	-8.3	-0.18
CON1C(=O)C(=O)N(OC)C2CCCCCC21 (configuration not stated)	44.7*	.	.	-0.24
O=C(NC(=S)Nc1ccc(S(=O)(=O)Nc2nccs2)cc1)c1cccc(F)c1	24.3	.	74.1*	0.54
CCCCCn1c(Sc2ncccn2)nc2c1c(=O)[nH]c(=O)n2C	38.0*	0.102	44.4	-0.11
CCn1c(CSc2nc3ccccc3s2)nc2ccccc21	7.0	-1.6	-60.7	-1.72
CC1(C(=O)NCc2ccc(F)cc2)Oc2ccccc2NC1=O (configuration not stated)	.	-0.789	33.3	.
COc1ccccc1OCC(=O)Nc1ccc(S(=O)(=O)N2CCCCCC2)cc1	17.6	.	.	-0.82
CCCOc1ccccc1C1CC(=O)NC2=C1C(=O)CCC2 (configuration not stated)	8.4	.	.	0.45
SMILES	Measles CPE	ROMK primary	Insulin prom inh	sdo1 growth
Cc1nn(-c2cc(N(S(C)(=O)=O)S(C)(=O)=O)c(Cl)cc2Cl)c(=O)n1C	3.2	0.689	58.3	0.1
O=C(NCc1ccc2c(c1)OCO2)c1ccc(CN2CCOCC2)cc1	7.0	.	89.0*	0.02
CC(C)Oc1ccc2ccccc2c1C=O	23.8*	0.271	.	-0.93
O=C(COC(=O)c1n[nH]c2ccccc12)NC(=O)NCc1ccco1	24.8*	0.0672	.	0.2
CCOc1ccc(/C=N/OCC(=O)NCc2ccco2)cc1	.	-0.00514	.	.
O=c1[nH]c(CN2CCN(CCO)CC2)nc2ccccc12	3.5	.	100.0*	1.03
Cc1ccc(N/C(=N/S(=O)(=O)c2cccs2)c2ccccc2)c(C)c1	.	.	-92.9	.
CC(=O)NC1CC(C)(C)N(OC(C)=O)C(C)(C)C1	10.4	0.043	73.7	1.56
O=C(Nc1ccc2c(c1)OCO2)c1ccc(Cl)s1	54.4*	0.102	13.3	-1.11
CC(=O)Nc1ccc(NC2=C(Cl)C(=O)c3ccccc3C2=O)cc1	.	0.737	42.9	.
CC(=O)NCCc1cc2cc(C)c(C)cc2[nH]c1=O	3.1	.	-54.5	1.15
CCCCCC(=O)Nc1nc(C)c(-c2csc(Nc3ccccc3OC)n2)s1	5.9	.	-55.6	0.42
S=C(NCCC(c1ccccc1)c1ccccc1)Nc1ccc(Cl)cc1	47.6*	.	10.0	-0.78
CCOc1ccc2nc3c(cc2c1)CN(CCOC)C(=NC)S3	29.3*	.	0.0	0.33
COc1cc(CCN2C(=O)N[C@@H](CCc3ccccc3)C(C(C)=O)=C2C)cc(OC)c1OC	28.8*	0.582	9.1	1.14
N#CC1=C(N)OC2=C(C(=O)CC(c3ccccc3)C2)C1c1ccoc1 (configuration not stated)	30.4*	-1.36	42.9	-0.63
COc1ccnc(Oc2ccc(F)cc2)c1C(=O)N/C=N/OCc1ccc(Cl)cc1Cl	29.3*	.	9.4	-0.2
CCOC(=O)C1CCN(C(=O)CSc2n[nH]c(=O)[nH]c2=O)CC1	5.4	0.794	81.5*	0.21
Cc1ccc(NC(=O)COC(=O)CCc2ccc(S(=O)(=O)N3CCOCC3)cc2)c(C)c1	.	0.573	-55.6	.
CCOC(=O)CON1C(=O)C(=O)N(OCC(=O)OCC)C2CCCCC21 (configuration not stated)	.	-0.44	.	.
Cn1ncc(N=Cc2ccccc2)c1C(N)=O	5.9	0.692	.	0.15
CCN(CC)C(=S)Nc1ccc(C(=O)OC)cc1	.	0.0813	.	.
O=C(Nc1ccc2c(c1)OCO2)OCc1ccccc1	4.4	.	100.0*	-1.25
CC(=O)C1=C(O)CC(c2ccccc2)CC1=NCCc1ccccc1 (configuration not stated)	.	-1.15	-8.3	.
O=[N+]([O-])c1ccccc1Sc1nccn1Cc1ccccc1	4.0	.	.	-0.46
SMILES	Measles CPE	ROMK primary	Insulin prom inh	sdo1 growth
CCn1c(=O)n(-c2ccc(Cl)cc2)c(=O)c2c3c(sc21)COC(C)(C)C3	3.5	.	74.3*	-0.47
CNCc1ccccc1Sc1ccc(OC)c(OC)c1	40.1*	-1.42	.	-0.51
COc1ccc(/C=N/Nc2cn[nH]c(=O)c2Cl)cc1	.	0.0684	0.0	.
Cc1ccc(C(=O)NC2CCN(S(=O)(=O)c3ccccc3)CC2)cc1	.	-0.237	.	.
CC1CN(Cc2nc3c(c(=O)n(C)c(=O)n3C)n2CCc2ccccc2)CC(C)O1 (configuration not stated)	.	0.678	75.7*	.
N#CC(c1ccc(Cl)nn1)c1c(F)cccc1Cl (configuration not stated)	.	0.378	10.0	.
Cc1c(-c2ccccc2)sc2nc[nH]c(=S)c12	.	4.86*	-41.7	.
CCOCCCNc1nc2c(c(=O)n(C)c(=O)n2C)n1CCCc1ccccc1	66.8*	.	.	0.01
Oc1ccc(-c2csc(NCc3ccco3)n2)cc1	9.2	-0.0454	.	0.19
CCc1nc(NCCN2CCOCC2)c2oc3ccccc3c2n1	2.4	0.0518	84.6*	-0.37

Screening results (PubChem)
